From PubChem BioAssay AID1159580 (chemical genetic matrix, 2015)
Where “and” joins values, the source holds several entries; their conditions need not be identical. Identical values can stand only once. In all, about 5,500 compounds went through this assay and about 2,000 (36%) were called active. About 18% were inconclusive and are not listed. Cut-off read from the data, not from the text of the source: active = normalized growth mostly below about 0.91 (no sharp cut-off); inconclusive = no clear call, values can overlap the other calls; inactive = mostly above about 0.92. This is one part of the list.

Assay: chemical genetic growth profiling, strain panel (AID 1159580);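 note: tested at 20 µM; growth read once vehicle control cultures reached saturation at 30 °C; 1 = growth at the plate median or of vehicle wells; lower values mean less growth of the strain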
Details: S. cerevisiae deletion strains, growth OD

Measured: normalized growth

CC(NC(C)(C)C)C(=O)c1cccc(Cl)c1 (stereo not given)
inactive: locus YAL013W, strain DEP1, hits give low values 1.01 | locus YAL021C, strain ccr4, hits give low values 1.02 | locus YAL026C, strain drs2, hits give low values 1 | locus YAL030W, strain snc1, hits give low values 0.998 | locus YAL040C, strain CLN3, hits give low values 0.958 | locus YBL061C, strain skt5, hits give low values 0.993 | locus YBR009C, strain hhf1, hits give low values 1 | locus YBR021W, strain FUR4, hits give low values 0.995 | locus YBR023C, strain chs3, hits give low values 0.996 | locus YBR171W, strain sec66, hits give low values 0.996 | locus YBR229C, strain ROT2, hits give low values 1 | locus YBR231C, strain swc5, hits give low values 1 | locus YBR279W, strain paf1, hits give low values 0.998 | locus YCL011C, strain gbp2, hits give low values 1 | locus YCL016C, strain dcc1, hits give low values 0.995 | locus YCL029C, strain bik1, hits give low values 1.05 | locus YCL061C, strain MRC1, hits give low values 0.994 | locus YCL069W, strain vba3, hits give low values 0.994 | locus YCR088W, strain abp1, hits give low values 1 | locus YDL005C, strain med2, hits give low values 0.993 | locus YDL035C, strain GPR1, hits give low values 1.01 | locus YDL040C, strain nat1, hits give low values 0.994 | locus YDL074C, strain BRE1, hits give low values 0.988 | locus YDL101C, strain DUN1, hits give low values 1.02 | locus YDL134C, strain PPH21, hits give low values 1 | locus YDL185W, strain tfp1, hits give low values 1.02 | locus YDL192W, strain arf1, hits give low values 1.03 | locus YDR001C, strain nth1, hits give low values 1.01 | locus YDR069C, strain doa4, hits give low values 1 | locus YDR101C, strain arx1, hits give low values 1.03 | locus YDR137W, strain rgp1, hits give low values 1 | locus YDR150W, strain NUM1, hits give low values 1.01 and 0.976 | locus YDR159W, strain sac3, hits give low values 0.997 | locus YDR162C, strain NBP2, hits give low values 1.01 | locus YDR195W, strain ref2 0.989 | locus YDR297W, strain sur2, hits give low values 1 | locus YDR318W, strain mcm21, hits give low values 1.02 | locus YDR334W, strain swr1, hits give low values 0.986 | locus YDR335W, strain msn5, hits give low values 1 | locus YDR363W, strain ESC2, hits give low values 1.02 | locus YDR388W, hits give low values 1.02 | locus YDR392W, strain spt3, hits give low values 0.978 | locus YDR502C, strain sam2, hits give low values 1.04 | locus YEL003W, strain gim4, hits give low values 1 | locus YEL037C, strain rad23, hits give low values 1 | locus YEL061C, strain CIN8 (second series), hits give low values 1 | locus YEL061C, strain CIN8, hits give low values 1.01 | locus YER002W, strain NOP16, hits give low values 0.979 | locus YER015W, strain faa2, hits give low values 1 | locus YER016W, strain bim1, hits give low values 1 | locus YER110C, hits give low values 1.05 | locus YER111C, strain swi4, hits give low values 0.987 | locus YER155C, strain BEM2 (second series), hits give low values 1.01 | locus YER155C, strain BEM2, hits give low values 1 | locus YER167W, strain BCK2, hits give low values 1.01 | locus YFR010W, strain ubp6, hits give low values 1 | locus YGL078C, strain dbp3, hits give low values 1 | locus YGL086W, strain mad1, hits give low values 1 | locus YGL167C, strain pmr1, hits give low values 0.991 | locus YGL173C, strain kem1, hits give low values 0.977 | locus YGL227W, strain vid30, hits give low values 0.992 | locus YGL240W, strain doc1, hits give low values 1.02 | locus YGL248W, strain PDE1, hits give low values 1.01 | locus YGL253W, strain hxk2, hits give low values 0.992 | locus YGR078C, strain PAC10, hits give low values 1.01 | locus YGR135W, strain pre9, hits give low values 1.02 | locus YGR229C, strain SMI1, hits give low values 0.999 | locus YGR252W, strain gcn5, hits give low values 0.989 | locus YHR013C, strain ard1, hits give low values 0.976 | locus YHR027C, strain rpn1, hits give low values 0.996 | locus YHR030C, strain SLT2, hits give low values 1.01 and 1 | locus YHR079C, strain IRE1 (second series), hits give low values 1.02 | locus YHR079C, strain IRE1, hits give low values 0.999 | locus YHR094C, strain hxt1, hits give low values 1.02 | locus YHR129C, strain ARP1, hits give low values 1.02 | locus YHR142W, strain chs7, hits give low values 1 | locus YHR200W, strain rpn10, hits give low values 1.02 | locus YIL066C, strain RNR3, hits give low values 1.01 | locus YIL073C, strain SPO22, hits give low values 1.07 | locus YIL125W, strain kgd1, hits give low values 1.02 | locus YIR030C, strain dcg1, hits give low values 1.04 | locus YJL092W, strain hpr5, hits give low values 0.995 | locus YJL095W, strain BCK1 (second series), hits give low values 0.997 | locus YJL095W, strain BCK1, hits give low values 1.01 and 0.995 | locus YJL115W, strain asf1, hits give low values 0.996 | locus YJL129C, strain trk1, hits give low values 1.01 | locus YJL134W, strain LCB3, hits give low values 1.01 | locus YJL154C, strain vps35, hits give low values 1.01 | locus YJL164C, strain tpk1, hits give low values 1 | locus YJL166W, strain qcr8, hits give low values 0.993 | locus YJL168C, strain set2, hits give low values 1.02 | locus YJL187C, strain SWE1 (second series), hits give low values 1.02 | locus YJL187C, strain SWE1, hits give low values 0.996 | locus YJR043C, strain POL32, hits give low values 1 | locus YJR066W, strain TOR1, hits give low values 0.969
